These results are taken from PubChem BioAssay (EPA / NIEHS).

Results filed as inconclusive are left out. Active and inactive are the calls of the source. The calls were made as follows: active = hit-call score of the fitted dose curve at least 0.9, where 1 is the maximum; inconclusive = response in the unintended direction; inactive = score below 0.9.

rat Serotonin, 5-Hydroxytryptamine Receptor (5HT), Non-Selective Binding, Htr1a (gene 24473), sequence (P19327 whole entry, looked up): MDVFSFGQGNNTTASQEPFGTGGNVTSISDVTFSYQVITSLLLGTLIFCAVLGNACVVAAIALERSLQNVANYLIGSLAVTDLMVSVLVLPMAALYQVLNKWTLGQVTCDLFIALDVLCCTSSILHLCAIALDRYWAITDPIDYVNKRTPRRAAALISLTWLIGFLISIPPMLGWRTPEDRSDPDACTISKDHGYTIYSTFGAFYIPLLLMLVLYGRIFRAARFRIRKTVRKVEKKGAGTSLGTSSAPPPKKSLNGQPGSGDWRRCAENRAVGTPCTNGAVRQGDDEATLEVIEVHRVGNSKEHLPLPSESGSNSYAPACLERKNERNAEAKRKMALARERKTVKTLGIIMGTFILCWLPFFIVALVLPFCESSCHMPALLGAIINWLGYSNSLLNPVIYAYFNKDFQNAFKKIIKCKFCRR
rat Adrenergic, Alpha 1A Receptor (Adra1A), Adra1a (gene 29412), sequence (P43140 whole entry, looked up): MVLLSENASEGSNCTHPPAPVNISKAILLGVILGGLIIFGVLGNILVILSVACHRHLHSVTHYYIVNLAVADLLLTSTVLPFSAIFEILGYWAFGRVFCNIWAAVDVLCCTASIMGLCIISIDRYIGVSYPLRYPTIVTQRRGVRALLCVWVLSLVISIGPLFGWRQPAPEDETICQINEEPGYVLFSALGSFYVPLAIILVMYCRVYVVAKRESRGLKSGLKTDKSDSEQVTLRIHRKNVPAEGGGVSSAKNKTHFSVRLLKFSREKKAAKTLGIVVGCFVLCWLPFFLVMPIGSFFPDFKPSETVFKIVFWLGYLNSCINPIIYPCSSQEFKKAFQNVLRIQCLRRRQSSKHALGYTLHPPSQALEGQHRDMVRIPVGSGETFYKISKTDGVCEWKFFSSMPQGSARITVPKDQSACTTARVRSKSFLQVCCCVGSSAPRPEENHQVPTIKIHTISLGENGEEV
rat Adrenergic Receptor, Beta (Adrb), Non-selective Binding, Adrb1 (gene 24925), sequence (P18090 whole entry, looked up): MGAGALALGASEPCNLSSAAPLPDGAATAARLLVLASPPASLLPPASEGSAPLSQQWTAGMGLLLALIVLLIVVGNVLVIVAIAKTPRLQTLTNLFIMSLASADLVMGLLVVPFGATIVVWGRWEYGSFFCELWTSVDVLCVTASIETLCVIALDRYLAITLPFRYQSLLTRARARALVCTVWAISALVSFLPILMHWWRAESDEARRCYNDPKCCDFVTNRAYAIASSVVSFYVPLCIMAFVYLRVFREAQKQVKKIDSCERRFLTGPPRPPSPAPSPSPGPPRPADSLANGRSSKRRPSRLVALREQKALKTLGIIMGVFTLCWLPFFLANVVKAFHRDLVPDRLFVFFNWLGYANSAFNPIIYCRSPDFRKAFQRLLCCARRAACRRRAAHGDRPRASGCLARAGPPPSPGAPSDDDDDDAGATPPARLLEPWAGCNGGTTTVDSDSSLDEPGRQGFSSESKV
rat Histamine Receptor (H3), Hrh3 (gene 85268), sequence (Q9QYN8 whole entry, looked up): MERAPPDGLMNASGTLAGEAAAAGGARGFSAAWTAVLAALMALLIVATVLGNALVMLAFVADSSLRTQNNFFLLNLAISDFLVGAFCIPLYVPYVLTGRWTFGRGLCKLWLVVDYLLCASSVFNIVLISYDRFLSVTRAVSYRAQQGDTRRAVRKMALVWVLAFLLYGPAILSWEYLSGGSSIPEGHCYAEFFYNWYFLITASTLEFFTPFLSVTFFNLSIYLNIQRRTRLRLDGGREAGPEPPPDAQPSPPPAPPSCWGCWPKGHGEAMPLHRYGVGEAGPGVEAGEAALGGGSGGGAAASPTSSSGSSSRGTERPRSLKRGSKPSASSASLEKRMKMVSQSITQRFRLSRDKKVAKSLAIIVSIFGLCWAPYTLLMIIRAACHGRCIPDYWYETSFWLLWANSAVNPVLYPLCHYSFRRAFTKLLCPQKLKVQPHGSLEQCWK
rat Adrenergic Receptor, Alpha 2 (Adra2), Non-selective Binding, Adra2a (gene 25083), sequence (P22909 whole entry, looked up): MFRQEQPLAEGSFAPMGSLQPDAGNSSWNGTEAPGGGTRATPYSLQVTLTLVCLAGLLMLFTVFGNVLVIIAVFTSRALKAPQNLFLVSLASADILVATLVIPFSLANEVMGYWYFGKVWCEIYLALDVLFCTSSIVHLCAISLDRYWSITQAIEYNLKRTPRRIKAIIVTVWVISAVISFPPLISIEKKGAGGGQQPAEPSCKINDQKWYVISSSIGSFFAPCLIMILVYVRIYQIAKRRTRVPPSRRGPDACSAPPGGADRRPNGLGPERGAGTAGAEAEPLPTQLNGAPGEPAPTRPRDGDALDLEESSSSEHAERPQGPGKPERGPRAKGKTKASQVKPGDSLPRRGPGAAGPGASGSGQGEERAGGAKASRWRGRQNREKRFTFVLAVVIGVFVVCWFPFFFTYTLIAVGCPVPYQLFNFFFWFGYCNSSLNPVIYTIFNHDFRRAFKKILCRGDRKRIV
rat Gamma-Aminobutyric Acid Type B Receptor (GABBR), Gabbr1 (gene 81657), sequence (Q9Z0U4 whole entry, looked up): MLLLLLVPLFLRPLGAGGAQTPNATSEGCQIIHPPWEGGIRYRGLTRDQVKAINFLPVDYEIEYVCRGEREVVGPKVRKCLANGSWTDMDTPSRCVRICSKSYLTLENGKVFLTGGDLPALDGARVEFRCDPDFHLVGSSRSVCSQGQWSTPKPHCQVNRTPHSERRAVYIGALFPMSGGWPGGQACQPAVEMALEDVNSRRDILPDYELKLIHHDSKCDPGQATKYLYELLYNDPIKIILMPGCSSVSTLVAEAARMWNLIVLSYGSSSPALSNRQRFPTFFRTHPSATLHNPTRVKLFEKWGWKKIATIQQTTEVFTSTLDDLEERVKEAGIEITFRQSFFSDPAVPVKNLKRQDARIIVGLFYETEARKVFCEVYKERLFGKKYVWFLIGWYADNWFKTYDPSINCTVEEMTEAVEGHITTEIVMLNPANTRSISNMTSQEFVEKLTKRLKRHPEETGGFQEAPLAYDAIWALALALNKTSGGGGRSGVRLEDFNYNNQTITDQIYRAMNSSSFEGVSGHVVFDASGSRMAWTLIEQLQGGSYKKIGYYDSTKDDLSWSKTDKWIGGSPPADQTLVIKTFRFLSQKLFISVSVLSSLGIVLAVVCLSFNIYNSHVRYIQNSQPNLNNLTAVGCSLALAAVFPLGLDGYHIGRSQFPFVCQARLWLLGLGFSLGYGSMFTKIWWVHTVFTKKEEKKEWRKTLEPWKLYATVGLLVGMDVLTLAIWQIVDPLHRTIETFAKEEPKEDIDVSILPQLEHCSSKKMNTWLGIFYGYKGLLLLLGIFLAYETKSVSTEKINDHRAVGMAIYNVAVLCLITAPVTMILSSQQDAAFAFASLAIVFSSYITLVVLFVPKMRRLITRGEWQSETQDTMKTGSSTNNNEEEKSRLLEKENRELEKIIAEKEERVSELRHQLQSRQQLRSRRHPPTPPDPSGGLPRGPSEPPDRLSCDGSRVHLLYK

The first assay deals with rat Serotonin, 5-Hydroxytryptamine Receptor (5HT), Non-Selective Binding, Htr1a (gene 24473) (UniProt P19327). Briefly: NVS_GPCR_r5HT_NonSelective: NovaScreen (NVS) G Protein-Coupled Receptor Assay for rat Serotonin, 5-Hydroxytryptamine Receptor (5HT), Non-Selective Binding (AID 2283295). Summed up:
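Rat cortex membrane preparation incubated 1 h with radioligand and test chemical; bound radioactivity counted after filtration. Screening began in duplicate at 25 uM with concentration-series follow-up; fitting relative to DMSO.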
A word on the AC50: it is the concentration at which the activity in the assay is half-maximal. In the case of `CCC[CH2][Sn]([Cl])([CH2]CCC)[CH2]CCC`, the AC50 was 12 µM (active).

In the case of `CCOC(=O)[C@]1(c2ccccc2)Oc2ccccc2[C@@H]1N`, the AC50 was 2.49 µM (active).

In the case of `OCCCl`, the outcome was inactive.

On to `O=[N+]([O-])C(Br)(CO)CO`, for which the result was inactive.

As to `O=C(N[C@H](c1ccccc1)[C@@H]1CN2CCC1CC2)c1c(Cl)ccc(C(F)(F)F)c1Cl`, the concentration at half-maximal activity (AC50) is 37.5 µM (active).

For the next assay, the target named is rat Adrenergic, Alpha 1A Receptor (Adra1A), Adra1a (gene 29412) (UniProt P43140). Briefly: NVS_GPCR_rAdra1A: NovaScreen (NVS) G Protein-Coupled Receptor Assay for rat Adrenergic, Alpha 1A Receptor (Adra1A) (AID 2283296). The procedure, abridged:
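Filter radiodetection after 1 h competitive binding on CEC-pretreated rat cortical membranes. Duplicate single-point screening at 25 uM; active chemicals retested across concentration series.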
In the case of `CCC[CH2][Sn]([Cl])([CH2]CCC)[CH2]CCC`, the AC50 was 11.3 µM (active).

With `[Cl-].[Cl-].[Hg+2]`, the AC50 was 12.1 µM (active).

For the compound `CCOC(=O)[C@]1(c2ccccc2)Oc2ccccc2[C@@H]1N`, the AC50 was 0.38 µM (active).

With `O=C(N[C@H](c1ccccc1)[C@@H]1CN2CCC1CC2)c1c(Cl)ccc(C(F)(F)F)c1Cl`, the AC50 was 18.1 µM (active).

The next assay relates to rat Adrenergic, Alpha 1B Receptor (Adra1B), gene 24173. Briefly: NVS_GPCR_rAdra1B: NovaScreen (NVS) G Protein-Coupled Receptor Assay for rat Adrenergic, Alpha 1B Receptor (Adra1B) (AID 2283297). Summed up:
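Filter-binding radioligand competition on membranes from rat liver, read after 1 h by scintillation counting. Single-concentration duplicate screen at 25 uM, followed by concentration-response on actives, normalised to DMSO.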
As to `CCC[CH2][Sn]([Cl])([CH2]CCC)[CH2]CCC`, the AC50 was 3.87 µM (active).

Regarding `[Cl-].[Cl-].[Hg+2]`, the AC50 is 3.96 µM (active).

In the case of `CCOC(=O)[C@]1(c2ccccc2)Oc2ccccc2[C@@H]1N`, the AC50 was 0.456 µM (active).

`O=C(N[C@H](c1ccccc1)[C@@H]1CN2CCC1CC2)c1c(Cl)ccc(C(F)(F)F)c1Cl`: the AC50 was 14.9 µM (active).

The next assay concerns the target rat Adrenergic Receptor, Beta (Adrb), Non-selective Binding, Adrb1 (gene 24925) (UniProt P18090). Briefly: NVS_GPCR_rAdrb_NonSelective: NovaScreen (NVS) G Protein-Coupled Receptor Assay for rat Adrenergic Receptor, Beta (Adrb), Non-selective Binding (AID 2283298). Summed up: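 Rat cortical membranes incubated 1 h with beta-adrenergic radioligand and test chemical; bound ligand measured by filtration and scintillation counting. Screen at 25 uM duplicate, then concentration series with 50 uM maximum; loss of signal versus DMSO.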
On to `CCC[CH2][Sn]([Cl])([CH2]CCC)[CH2]CCC`, for which the AC50 was 25 µM (active).

Consider `[Cl-].[Cl-].[Hg+2]`, for which the AC50 is 35.7 µM (active).

Regarding `CCOC(=O)[C@]1(c2ccccc2)Oc2ccccc2[C@@H]1N`, the AC50 is 2.61 µM (active).

In the case of `O=Cc1ccco1`, the compound was called inactive.

For the compound `O=[N+]([O-])c1ccc(Oc2ccc(Cl)cc2Cl)cc1`, the AC50 is 0.52 µM (active).

Take `Cc1cc(N=Nc2ccccc2C)ccc1N`: the call was inactive.

The target of another assay is rat Adrenergic Receptor, Alpha 2 (Adra2), Non-selective Binding, Adra2a (gene 25083) (UniProt P22909). Briefly: NVS_GPCR_rAdra2_NonSelective: NovaScreen (NVS) G Protein-Coupled Receptor Assay for rat Adrenergic Receptor, Alpha 2 (Adra2), Non-selective Binding (AID 2283299). The procedure, abridged:
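Filter-based scintillation counting of radioligand binding to rat cortical membrane receptors, measured 1.25 hours post-dosing; loss of signal versus DMSO indicates displacement. Initial single-concentration duplicate at 25 uM, then concentration series.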
`CCC[CH2][Sn]([Cl])([CH2]CCC)[CH2]CCC`: the AC50 is 2.98 µM (active).

On to `[Cl-].[Cl-].[Hg+2]`, for which the AC50 was 6.48 µM (active).

`CCOC(=O)[C@]1(c2ccccc2)Oc2ccccc2[C@@H]1N`: the AC50 was 3.76 µM (active).

For the next assay, the target named is rat Gamma-Aminobutyric Acid Type B Receptor (GABBR), Gabbr1 (gene 81657) (UniProt Q9Z0U4). Briefly: NVS_GPCR_rGABBR: NovaScreen (NVS) G Protein-Coupled Receptor Assay for rat Gamma-Aminobutyric Acid Type B Receptor (GABBR) (AID 2283301). The procedure, abridged:
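Rat cortical membrane preparation, competitive radioligand binding for 1 h with filtration and scintillation readout. Actives from duplicate single-point 25 uM screening proceeded to concentration series with 50 uM top concentration.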
As for `[Cl-].[Cl-].[Hg+2]`, the AC50 is 18.4 µM (active).

Turning to `CC(C)(O)c1cnn2c(-c3ccc(F)c(-c4c(F)cccc4C#N)c3)cnc2n1`, the outcome was inactive.

For the compound `ClCCOCCCl`, the result was inactive.

For `C[N+](C)(C)CC1CO1` (configuration not stated), the outcome was inactive.

The next assay deals with rat Histamine Receptor (H3), Hrh3 (gene 85268) (UniProt Q9QYN8). Briefly: NVS_GPCR_rH3: NovaScreen (NVS) G Protein-Coupled Receptor Assay for rat Histamine Receptor (H3) (AID 2283303). The procedure, abridged:
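Filter-binding radioligand competition on rat forebrain membranes, 1 h incubation; compounds screened at 25 µM in duplicate and followed in concentration series to 50 µM, loss of bound signal vs DMSO.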
For the compound `CCC[CH2][Sn]([Cl])([CH2]CCC)[CH2]CCC`, the AC50 was 15.2 µM (active).

Take `[Cl-].[Cl-].[Hg+2]`: the AC50 is 24.6 µM (active).

On to `CCOC(=O)[C@]1(c2ccccc2)Oc2ccccc2[C@@H]1N`, for which the AC50 was 10.2 µM (active).

With `CCCCCCCCn1sccc1=O`, the AC50 is 10.6 µM (active).

Turning to `CC(C)(C)OOC(=O)c1ccccc1`, the result was inactive.

In the case of `O=C(Oc1ccc(Br)cc1)N1CCN2CCC1CC2`, the AC50 is 0.851 µM (active).
